From PubChem BioAssay
CYP2C9 inhib: blockers of cytochrome P450 2C9 activity – biochemical, luminescence, ADME assay, primary screen. CYP2C9 Supersomes, luciferin-H conversion. 96,000 tested, 20% active. AID 777, 2007. inhibition, % at 5 µM. P11712;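 active means blocking of liver enzyme CYP2C9 beyond about 50% at 5 µM, limit read from the data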
Target sequence (P11712 whole entry, looked up): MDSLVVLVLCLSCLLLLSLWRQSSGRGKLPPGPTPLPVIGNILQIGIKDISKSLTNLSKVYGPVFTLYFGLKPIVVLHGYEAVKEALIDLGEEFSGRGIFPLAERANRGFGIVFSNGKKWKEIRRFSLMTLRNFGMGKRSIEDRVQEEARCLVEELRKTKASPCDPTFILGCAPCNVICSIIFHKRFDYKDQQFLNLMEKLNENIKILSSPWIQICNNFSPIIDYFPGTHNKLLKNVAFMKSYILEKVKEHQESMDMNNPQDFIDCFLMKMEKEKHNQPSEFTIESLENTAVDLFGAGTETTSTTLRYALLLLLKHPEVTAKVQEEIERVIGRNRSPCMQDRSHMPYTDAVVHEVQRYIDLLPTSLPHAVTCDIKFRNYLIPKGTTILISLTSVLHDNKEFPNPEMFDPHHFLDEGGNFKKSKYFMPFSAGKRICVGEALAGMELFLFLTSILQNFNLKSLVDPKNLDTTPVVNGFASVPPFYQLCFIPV
CYP2C19 inh: blockers of cytochrome P450 2C19 activity – biochemical, luminescence, ADME assay, primary screen. CYP2C19 Supersomes, luciferin-H EGE luminescence, 30 min. P33261. inhibition, % at 5 µM. 96,000 tested, 21% active;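 active means CYP2C19 inhibition above a set limit at 5 µM in the primary screen, cut at about 50% in these data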;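 further: plate controls were negative control wells for no effect and 2.5 mM tranylcypromine positive control for full effect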
CYP2C9 activ: human CYP2C9 activators, primary screen, biochemical, luminescence. Cytochrome P450 2C9 (Homo sapiens), P11712. recombinant CYP2C9, luciferin-H conversion; stronger effect = higher value; factor 1 = untreated enzyme, 0 = blocked. activation factor at 5 µM. 96,000 tested, 1.4% active. AID 1024, 2008;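 active means activation factor of 2 or more for CYP2C9 at a 5 µM dose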;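 further: 0 = sulfaphenazole-blocked wells and 1 = vehicle-only wells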
PLK1 PBD inh: Plk1 polo box domain binding inhibitors, primary screen, biochemical, fluorescence polarization; inhibition, %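 (tested at about 20 µM)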; Serine/threonine-protein kinase PLK1 (Homo sapiens), P53350; 97,000 tested, 0.13% active; Plk1 PBD phosphopeptide binding; AID 693, 2007; in the data active means inhibition above about 34%, passing the limit was not always enough
PLK1 inh: human PLK1 kinase inhibitors, primary screen, biochemical, TR-FRET | inhibition, % at 10 µM | 97,000 tested, 0.53% active | recombinant PLK1 kinase, TR-FRET peptide phosphorylation | Serine/threonine-protein kinase PLK1 (Homo sapiens), P53350;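 active means inhibition of 50% or more in the single-concentration screen; inactive means inhibition below 50%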;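 further: 0% = DMSO max control and 100% = H-89 dihydrochloride min control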
CYP2C19 act: human CYP2C19 activators, primary screen, biochemical, luminescence. recombinant CYP2C19, luciferin-H EGE luminescence; stronger effect = higher value; 0 = fully inhibited enzyme, 1 = untreated enzyme. 96,000 tested, under 10 active. activation factor at 5 µM. Cytochrome P450 2C19 (Homo sapiens), P33261;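 active means activation factor of at least 2 at 5 µM in the primary screen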;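 further: 0 = wells with 2.5 mM tranylcypromine and 1 = vehicle-only wells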
* marks the source's active call; other numbers are inactive results. An excerpt weighted towards active compounds, which were near 28% of everything screened.

Screening CN(CC(=O)Nc1ccccc1C(=O)N1CCCC1)S(=O)(=O)c1ccc(Cl)cc1 returned CYP2C9 inhib 44.7, CYP2C19 inh 17.8, CYP2C9 activ 0.6, PLK1 PBD inh 3.8, PLK1 inh -9.2 and CYP2C19 act 0.8.
For Cc1ccccc1NC(=O)Cc1ccccc1 the results were PLK1 PBD inh 18.0 and PLK1 inh -8.0.
COc1ccc(OC)c2[nH]c(=O)c(CCNC(=O)C(C)C)cc12 was read as CYP2C9 inhib -16.0, CYP2C19 inh 15.1, CYP2C9 activ 1.2, PLK1 PBD inh 2.1, PLK1 inh -12.3 and CYP2C19 act 0.8.
CCc1nc(N2CCOCC2)c(C#N)c2c1COC(C)(C)C2 was read as CYP2C9 inhib 11.9, CYP2C19 inh 59.7*, CYP2C9 activ 0.9, PLK1 PBD inh -2.9, PLK1 inh -9.2 and CYP2C19 act 0.4.
Cc1ccc(C(=O)OCC(=O)Nc2ccc3c(c2)OCO3)cc1S(=O)(=O)N1CCOCC1 was read as CYP2C9 inhib 50.6*, CYP2C19 inh 40.2, CYP2C9 activ 0.5, PLK1 PBD inh 11.6, PLK1 inh -8.6 and CYP2C19 act 0.6.
Screening CN(CCc1ccccn1)c1ncnc2[nH]ncc12 returned CYP2C9 inhib 2.6, CYP2C19 inh 12.1, CYP2C9 activ 1, PLK1 PBD inh -5.5, PLK1 inh 39.6 and CYP2C19 act 0.9.
Screening CCOC(=O)c1cccc(NS(=O)(=O)c2ccc(NC(C)=O)cc2)c1 returned CYP2C9 inhib 98.4*, CYP2C19 inh 99.8*, CYP2C9 activ 0, PLK1 PBD inh -6.6, PLK1 inh -10.5 and CYP2C19 act 0.
For O=C(c1ccc(S(=O)(=O)N2CCC(c3nc4ccccc4s3)CC2)cc1)N1CCCCC1 the results were PLK1 PBD inh -7.0 and PLK1 inh -7.6.
Screening CCCCc1cc(O)c(CCCC)c(O)c1 returned CYP2C9 inhib 97.0*, CYP2C19 inh 89.7*, CYP2C9 activ 0, PLK1 PBD inh -25.4, PLK1 inh -9.4 and CYP2C19 act 0.1.
For OCCNc1ncnc2c1c(-c1ccccc1)c(-c1ccccc1)n2Cc1ccco1 the results were CYP2C9 inhib 56.5*, CYP2C19 inh 41.2, CYP2C9 activ 0.4, PLK1 PBD inh -3.4, PLK1 inh -7.7 and CYP2C19 act 0.6.
Cc1ccc(-c2noc(C3CCCN(S(=O)(=O)c4ccc(S(=O)(=O)N(C)C)cc4)C3)n2)o1 (stereo not given) was read as CYP2C9 inhib 82.0*, CYP2C19 inh 21.3, CYP2C9 activ 0.2, PLK1 PBD inh -13.5, PLK1 inh -0.1 and CYP2C19 act 0.8.
`CC(C)COC(=O)c1ccc(NC(=O)C2C3CCC(C3)C2C(=O)O)cc1` (stereo not given) gave CYP2C9 inhib -4.0, CYP2C19 inh 7.1, CYP2C9 activ 1, PLK1 PBD inh 6.1, PLK1 inh -16.6 and CYP2C19 act 0.9.
`COCCOc1cc(NC(=O)c2sccc2Oc2ccc([N+](=O)[O-])cc2F)c(Cl)cc1Cl` gave CYP2C9 inhib 58.8*, CYP2C19 inh 18.6, CYP2C9 activ 0.4, PLK1 PBD inh 3.0, PLK1 inh -8.2 and CYP2C19 act 0.8.
Screening Cc1nn(C(=O)CCCC(=O)n2nc(C)c(Cl)c2C)c(C)c1Cl returned PLK1 PBD inh -12.4 and PLK1 inh -9.2.
Screening CC(C)c1ccc(C2C(C#N)=C(N)N3C(=C2C#N)Sc2ccccc23)cc1 (stereo not given) returned CYP2C9 inhib 21.0, CYP2C19 inh 66.7*, CYP2C9 activ 0.8, PLK1 PBD inh -26.0, PLK1 inh -14.8 and CYP2C19 act 0.3.
For O=S1(=O)C=CC(Nc2ccccc2)C1 (stereo not given) the results were CYP2C9 inhib -1.8, CYP2C19 inh -4.2, CYP2C9 activ 1, PLK1 PBD inh -8.3, PLK1 inh -8.8 and CYP2C19 act 1.
Screening Cc1cc(C(=O)OCC(=O)Nc2cccc(S(=O)(=O)N3CCOCC3)c2)c(C)o1 returned CYP2C9 inhib 83.4*, CYP2C19 inh 72.7*, CYP2C9 activ 0.2, PLK1 PBD inh -12.7, PLK1 inh -6.9 and CYP2C19 act 0.3.
COc1ccc(CCn2c(=O)[nH]c3cc(C(=O)NCCN4CCOCC4)ccc3c2=O)cc1OC was read as CYP2C9 inhib 42.3, CYP2C19 inh -18.6, CYP2C9 activ 0.6, PLK1 PBD inh 9.0, PLK1 inh -3.0 and CYP2C19 act 1.2.
Screening CCc1ccccc1OCCCOc1ccc(OC)cc1 returned CYP2C9 inhib -12.7, CYP2C19 inh 23.7, CYP2C9 activ 1.1, PLK1 PBD inh -25.5, PLK1 inh -14.2 and CYP2C19 act 0.8.
For O=C(NCCS(=O)CCNC(=O)C(F)(F)F)C(F)(F)F the results were CYP2C9 inhib -5.8, CYP2C19 inh -6.0, CYP2C9 activ 1.1, PLK1 PBD inh 0.6, PLK1 inh -0.7 and CYP2C19 act 1.1.
COc1ccccc1N1CCN(CC(=O)Nc2cc(F)ccc2C)CC1 was read as CYP2C9 inhib 37.9, CYP2C19 inh 33.1, CYP2C9 activ 0.6, PLK1 PBD inh -11.6, PLK1 inh -8.0 and CYP2C19 act 0.7.
`CS(=O)(=O)N1CCc2cc(-c3csc(NC(=O)Cc4cccs4)n3)ccc21` gave CYP2C9 inhib 83.4*, CYP2C19 inh 89.5*, CYP2C9 activ 0.2, PLK1 PBD inh -1.7, PLK1 inh -7.2 and CYP2C19 act 0.1.
`O=C(NCc1cccs1)c1ccccc1C(=O)NCc1cccs1` gave CYP2C9 inhib 6.9, CYP2C19 inh 35.1, CYP2C9 activ 0.9, PLK1 PBD inh -11.2, PLK1 inh -1.6 and CYP2C19 act 0.6.
Screening CCCCOc1cccc(-c2nnc(N)s2)c1 returned CYP2C9 inhib 23.0, CYP2C19 inh 30.6, CYP2C9 activ 0.8, PLK1 PBD inh -1.8, PLK1 inh -11.5 and CYP2C19 act 0.7.
`Cn1c(=O)[nH]c(=O)c2c1nc(CN1CCN(c3cccc(Cl)c3)CC1)n2CCc1ccccc1` gave CYP2C9 inhib 22.7, CYP2C19 inh 12.1, CYP2C9 activ 0.8, PLK1 PBD inh 20.8, PLK1 inh -7.9 and CYP2C19 act 0.9.
Cc1cccc(OCc2nc(C#N)c(N3CC(C)CC(C)C3)o2)c1 (stereo not given) was read as CYP2C9 inhib 78.1*, CYP2C19 inh 82.4*, CYP2C9 activ 0.2, PLK1 PBD inh 8.9, PLK1 inh 60.7* and CYP2C19 act 0.2.
CCOc1ccc(-n2c(=S)sc3c(=O)[nH]c(SCC(=O)NC(C)CC)nc32)cc1 (stereo not given) was read as CYP2C9 inhib 78.2*, CYP2C19 inh 10.6, CYP2C9 activ 0.2, PLK1 PBD inh -7.8, PLK1 inh 15.2 and CYP2C19 act 0.9.
`CC1CCc2ccc(F)cc2N1S(=O)(=O)c1cccs1` (stereo not given) gave CYP2C9 inhib 40.5, CYP2C19 inh 62.1*, CYP2C9 activ 0.6, PLK1 PBD inh 6.7, PLK1 inh -5.5 and CYP2C19 act 0.4.
